# Data: PubChem BioAssay AID1445 (SRMLSC, 2008)
# Among all 220,000 compounds or so, about 910 (0.41%) were called active. The sample holds actives, similar compounds and a random draw of the others, so the mix is not that of the screen. Potency and affinity values are given separately. Unmarked numbers belong to inactive results.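 The calls were made as follows: active = primary inhibition above the hit cutoff, then over 50% inhibition at one or more dose response concentrations (cut at about 23% in these data, passing the limit was not always enough); inconclusive = conflicting primary data, or primary hits not chosen for dose response; inactive = low primary inhibition, or under 50% at every dose.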
# Molecular target: Aminopeptidase N (Plasmodium falciparum (isolate 3D7)) (UniProt O96935)
# Sequence (O96935 whole entry, looked up): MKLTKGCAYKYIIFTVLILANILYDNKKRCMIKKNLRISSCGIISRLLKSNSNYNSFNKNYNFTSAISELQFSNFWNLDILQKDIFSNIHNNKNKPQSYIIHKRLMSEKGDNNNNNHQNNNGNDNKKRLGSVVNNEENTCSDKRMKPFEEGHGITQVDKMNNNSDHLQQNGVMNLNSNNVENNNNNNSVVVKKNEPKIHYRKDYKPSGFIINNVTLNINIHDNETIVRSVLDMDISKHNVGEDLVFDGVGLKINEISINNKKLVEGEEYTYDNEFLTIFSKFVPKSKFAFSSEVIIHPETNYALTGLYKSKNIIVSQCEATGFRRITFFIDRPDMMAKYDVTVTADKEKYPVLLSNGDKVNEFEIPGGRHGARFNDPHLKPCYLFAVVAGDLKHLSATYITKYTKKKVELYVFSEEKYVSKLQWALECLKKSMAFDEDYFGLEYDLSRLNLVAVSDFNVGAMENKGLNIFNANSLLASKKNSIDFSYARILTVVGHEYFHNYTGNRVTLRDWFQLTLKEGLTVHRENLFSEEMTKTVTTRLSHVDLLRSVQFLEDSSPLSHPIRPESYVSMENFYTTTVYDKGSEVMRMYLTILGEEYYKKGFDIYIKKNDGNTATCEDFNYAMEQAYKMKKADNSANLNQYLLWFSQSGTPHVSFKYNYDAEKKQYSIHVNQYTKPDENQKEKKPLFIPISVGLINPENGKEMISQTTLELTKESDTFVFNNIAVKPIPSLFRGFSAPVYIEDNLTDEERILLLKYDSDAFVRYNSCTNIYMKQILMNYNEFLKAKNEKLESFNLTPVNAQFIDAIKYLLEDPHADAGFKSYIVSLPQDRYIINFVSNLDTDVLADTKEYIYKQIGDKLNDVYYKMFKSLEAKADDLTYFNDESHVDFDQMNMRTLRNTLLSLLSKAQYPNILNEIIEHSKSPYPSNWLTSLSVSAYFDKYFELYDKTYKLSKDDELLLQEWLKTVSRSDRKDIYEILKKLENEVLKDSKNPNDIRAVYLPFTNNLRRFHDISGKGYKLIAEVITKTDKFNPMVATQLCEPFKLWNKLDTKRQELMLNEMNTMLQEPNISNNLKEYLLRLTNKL
# Test: malaria alanyl aminopeptidase activity blockers – biochemical, fluorogenic H-Leu-NHMec substrate, 1536-well (AID 1445);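 also: plate controls were DMSO full reaction for no effect and no enzyme background for full effect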
# Details: recombinant M1AAP, H-Leu-NHMec fluorogenic kinetic assay; at 30 µM, active compounds read high unless noted
row,SMILES,inhibition
1,CC(C(=O)NC1=NCCS1)N1C(=O)c2ccccc2C1=O (stereo unspecified),22.3%
2,CCC(=O)Nc1nc(C)c(-c2csc(Nc3ccc(S(=O)(=O)Nc4cc(C)on4)cc3)n2)s1,6.43%
3,CCOc1cc(/C=C2\SC(=Nc3ccccc3)N(c3ccccc3)C2=O)ccc1OCC(=O)O,8.93%
4,O=C(Nc1ccccc1)c1ccc2nc(-c3ccco3)c(-c3ccco3)nc2c1,13.6%
5,Cc1onc(-c2ccccc2Cl)c1C(=O)Nc1cccc(-c2cn3cccnc3n2)c1,26.2% (active)
6,Cc1ccc2nc(-c3ccc(NC(=O)CSCC(=O)O)cc3)sc2c1,7.29%
7,COc1ccc(/C=N/NC(=O)c2[nH]c3ccc(Br)cc3c2-c2ccccc2)cc1,2.81%
8,O=C(Cn1cnc([N+](=O)[O-])n1)N/N=C/c1ccc(O)cc1O,2.52%
9,Cc1cc(C)n(CC(=O)N/N=C/c2cc([N+](=O)[O-])ccc2O)n1,31.6%
10,Cc1cc(NC(=O)Cn2c(=O)n(Cc3ccccc3)c(=O)c3ccccc32)no1,23.7% (active)
11,CCc1ccc2[nH]c(=O)c(CN(CCN(CC)CC)C(=O)NC3CCCCC3)cc2c1,6.76%
12,CCc1nnc(NC(=O)CN2CCN(C(=O)c3ccccc3)CC2)s1,5.2%
13,Cc1ccc(OCC(=O)Nc2cccc(-c3nnc(-c4ccccc4)o3)c2)c(C)c1,2.43%
14,Cc1cccc(NC(=O)CSc2nc(-c3ccccc3)c(C#N)c(=O)[nH]2)c1C,14.7%
15,O=C(/C=C/c1ccc(-c2ccccc2)o1)c1ccccc1,4.34%
16,O=C(c1cnn2ccccc12)N1CCN(C2CCCCC2)CC1,26.7% (active)
17,Cc1cc(C)n2nc(C(=O)NCc3ccco3)cc2n1,8.12%
18,CS(C)(=O)=NS(=O)(=O)c1ccc(Cl)cc1,1.82%
19,OCCC1CN(Cc2nc(-c3ccccc3)cs2)CCN1CCc1ccccc1 (stereo unspecified),7.68%
20,COC(=O)N/N=C/c1cc([N+](=O)[O-])cc(Br)c1O,19.9%
21,C=CCn1c(=O)c2ccccc2n2c(SCc3nnc(-c4ccccc4Br)o3)nnc12,2.98%
22,CC(C)N(C)C1CCN(C(=O)Nc2ccc(Cl)cc2)CC1,3.02%
23,CCOc1ccc(N(C(=O)c2ccccc2Cl)C2=NC(C)(C)CS2)cc1,5.11%
24,CCOC(=O)c1ccc(NC(=S)NCCCN2CCOCC2)cc1,-1.32%

row,SMILES,inhibition
1,CC(=O)/C=C(\C)N=Nc1c(O)[nH]c2ccccc12,6.61%
2,COc1ccccc1NC(=O)CSc1nnc(-c2ccoc2C)n1CCc1ccccc1,24.7% (active)
3,Cc1ccc(S(=O)(=O)N2CCCCC2)cc1NC(=O)CSc1nnc(N)s1,11.9%
4,O=C(O)C(Oc1ccc2c3c(c(=O)oc2c1)CCC3)c1ccccc1 (stereo unspecified),24.2% (active)
5,CC1CCCCC1NC(=O)CSc1nnc(CNC(=O)c2ccccc2)n1C (stereo unspecified),-2.54%
6,CCCc1c(O)nc(SCCN(CC)CC)n(C(=O)c2ccccc2)c1=O,6.49%
7,Cc1cc(Cl)n2c(nc3ccccc32)c1C#N,-0.99%
8,O=C(O)c1c2c(nc3ccc(S(=O)(=O)N4CCC(C(=O)N5CCCCC5)CC4)cc13)CCCC2,4.87%
9,Cc1ccc(-n2c(N)c(C(=O)N3CCOCC3)sc2=S)cc1,-1.83%
10,CP(C)(=O)CCP(=O)(c1ccccc1)c1ccccc1,2.48%
11,O=c1cc(/N=C/c2coc3cc(Br)ccc3c2=O)[nH]c(=S)[nH]1,18.8%
12,Cc1ccc(Cn2cccc(-c3nc4ccccc4s3)c2=O)cc1,10.1%
13,CC(C)(C)NC(=O)Cn1c(SCC(N)=O)nc2ccccc21,2.96%
14,CCOC(=O)C1CCCN(C(=O)c2cc(-c3ccc(F)cc3)nc3ccccc23)C1 (stereo unspecified),0.66%
15,O=C(Nc1ccc(C(F)(F)F)cc1)c1ccccc1Br,-2.21%
16,CC(/C=C1\SC(=S)N(NC(=O)c2ccccc2C)C1=O)=C\c1ccccc1,4.17%
17,Cc1ccc(S(=O)(=O)N(C)C)cc1NC(=O)c1sccc1Cl,0.57%
18,CCCCCCCCCc1nc2sc3c(c2c(=O)n1NC(=O)c1ccccc1[N+](=O)[O-])CC(C)(C)OC3,-2.36%
19,CCC1CCCCN1C(=S)NC(=O)c1ccc([N+](=O)[O-])cc1 (stereo unspecified),5.65%
20,O=C(CSc1nnc(Nc2ccccc2)s1)NCCN1C(=O)CSC1=O,0.85%
21,CCN(CC)CCCN1C(=O)c2oc3ccccc3c(=O)c2C1c1cccs1 (stereo unspecified),23.3% (active)
22,COc1nc(Nc2ccc([N+](=O)[O-])cc2)nc(NC2CCCCC2)n1,8.38%
23,CCOC(=O)c1[nH]c2ccc(OC)cc2c1NC(=O)c1cccc(OC)c1,3.82%
24,O=C(CN1C(=O)C2C3C=CC(C3)C2C1=O)Nc1ccc(C(=O)O)cc1 (stereo unspecified),14.6%

row,SMILES,inhibition
1,CCOC(=O)c1c(NC(=O)C2CCCO2)sc(C)c1C (stereo unspecified),2.42%
2,O=C(N/N=C/c1ccco1)c1cccc(N2CCCC2=O)c1,2.43%
3,CC(NC(=S)Nc1ccc(F)cc1)C(c1cccs1)N1CCOCC1 (stereo unspecified),1.91%
4,CCN1C(=O)c2ccc(C(=O)NCc3ccccc3)cc2C1=O,1.2%
5,O=C(NC(Cc1ccccc1)c1nc2ccccc2[nH]1)C1CC(=O)N(c2ccc3c(c2)OCCO3)C1 (stereo unspecified),26% (active)
6,Cn1c(=O)n(CCc2ccccc2)c(=O)c2c1ncn2Cc1ccccc1,2.43%
7,O=C(NCc1cccs1)C(Cc1ccccc1)NS(=O)(=O)c1cccs1 (stereo unspecified),13.3%
8,CSc1n[nH]c(NC(C)=O)n1,2.22%
9,Cc1cc(SCC(=O)N/N=C/c2ccc(O)c(O)c2O)c(C)cc1Br,39%
10,CSc1nnc(-c2cc3c(s2)-c2ccccc2CC3)o1,18.2%
11,CCC/C(O)=C1\C(=O)CCCC1=NCCc1ccc(OCC)c(OCC)c1,5.18%
12,CN(CC(=O)Nc1ccc(F)cc1)C(=O)COc1ccc(C(=O)c2ccccc2)cc1,2.01%
13,CC(C(=O)O)N1C(=O)/C(=C/C=C/c2ccco2)SC1=S (stereo unspecified),10.5%
14,CC1(C)N=C(N)N=C(N)N1c1ccc(OCCCOc2ccccc2)c(Cl)c1,-0.74%
15,COC(=O)c1ccccc1NC(=O)CSc1nc2cccnc2n1C,-3.92%
16,CC(C)(O)C(=O)N=Nc1c(O)[nH]c2ccccc12,1.86%
17,N#CC1=C(N)C2=C(N3CCCCC3)CCCC2C1(C#N)C#N (stereo unspecified),27.6% (active)
18,Cc1ccc(C(=O)NCC(=O)OCC(=O)c2c(N)n(C)c(=O)n(C)c2=O)s1,5.58%
19,O=[N+]([O-])c1ccc(Oc2c(F)c(F)nc(N3CCCC3)c2F)cc1,1.61%
20,Cc1ccc(S(=O)(=O)Nc2ccc(Cl)cc2C(=O)c2ccccc2)cc1,3.73%
21,Cc1ccc(NC(=O)CCc2c(C)nc3ncnn3c2C)cc1,0.77%
22,O=C1N(Cc2ccccc2)CCCC12CCCN(Cc1ccccc1)C2=O,8.22%
23,COc1ccccc1/C=N/NC(=O)c1cccc(NC(=O)c2ccccc2Cl)c1,6.04%
24,O=C(CSc1nc2ccsc2c(=O)n1Cc1ccccc1)NCc1ccco1,-0.89%

row,SMILES,inhibition
1,C/C(Cc1ccccc1)=N/NC(=O)CCCC(=O)N/N=C(/C)Cc1ccccc1,1.32%
2,COc1ccc(C(=O)/C(=C\c2sccc2C)c2nc3ccccc3o2)cc1,2.1%
3,Cc1ccc(C(C(=O)NC(C)(C)C)N(Cc2cccs2)C(=O)c2ccc3c(c2)OCCO3)cc1 (stereo unspecified),9.95%
4,O=C1CCCc2oc3c(cc(NS(=O)(=O)c4ccc5c6c(cccc46)C(=O)N5)c4ccccc43)c21,3.6%
5,CC(/C=N/NC(=O)Cn1cnc2c1c(=O)n(C)c(=O)n2C)=C\c1ccco1,5.25%
6,CCOC(=O)C1(CC2CCCCO2)CCN(C(=O)Nc2ccccc2CC)CC1 (stereo unspecified),1.45%
7,C/C(CC(=O)N1CCCC1)=N\NC(=O)c1cc2ccccc2cc1O,10.8%
8,CCOc1c(OC(C)=O)ccc(/C=C2\N=C(SCC)SC2=O)c1[N+](=O)[O-],9.88%
9,Nc1nc(SCC(=O)Nc2cc(-c3ccccc3)nn2-c2ccccc2)n[nH]1,26.4% (active)
10,CC1CCN(CC(=O)Nc2cccc([N+](=O)[O-])c2)CC1,-0.43%
11,O=[N+]([O-])c1cccc(S(=O)(=O)NCCc2cn3ccccc3n2)c1,-0.31%
12,O=C(CSc1nnc(CNc2ccc(Cl)cc2)o1)Nc1nc2ccccc2s1,-13%
13,CCn1cc(S(=O)(=O)Nc2ccccc2C(F)(F)F)cn1,-0.46%
14,CCc1cc2c(CN3CCN(CC)CC3)cc(=O)oc2cc1O,-1.87%
15,CCc1nnc(NS(=O)(=O)c2ccc(NC(=S)NC(=O)c3ccccc3)cc2)s1,13.4%
16,CN(CC(=O)Nc1ccccc1C(=O)N1CCCC1)S(=O)(=O)c1ccc(Br)cc1,-0.21%
17,Cc1nnc(SCC(=O)Nc2sc3c(c2C(N)=O)CCCC3)[nH]c1=O,11.5%
18,CCN1C(=O)/C(=c2\sc3nc(=O)c(Cc4ccccc4)nn3c2=O)c2ccccc21,7.93%
19,CC1(C)Oc2ccc3ccc(=O)oc3c2/C(=C/N)C1=O,8.41%
20,O=C(O)C1CCN(C(=O)CSc2nc3ccccc3s2)CC1,-1.91%
21,Cc1cccc(N2C(=O)CCC2=O)n1,-1.56%
22,Cc1cccc(-c2nc3ccccc3c(=O)n2NC(=O)c2cccnc2Cl)c1,8.24%
23,COCCNc1nnc(SCC(=O)Nc2cc(-c3ccccc3)nn2-c2ccccc2)s1,8.39%
24,CCn1c(COc2ccc(=O)n(-c3ccccc3)n2)nnc1SCc1ccccc1,1.85%
